Key:
Assay in all cases: MAPPIT interaction score (arbitrary units); higher = stronger binary interaction signal, active = hit call of the paper;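 active = MAPPIT score above the 99th percentile of random reference set scores in the same batch; inactive = at or below it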
[1] = biological target: CG12470; details: MAPPIT configuration: N-N; pair source set: Curagen_low_conf
[2] = biological target: Eb1; details: MAPPIT configuration: N-N; pair source set: screen_1
[3] = biological target: SmydA-3; details: MAPPIT configuration: N-N; pair source set: screen_2
[4] = biological target: Sply; details: MAPPIT configuration: N-N; pair source set: Finley_Y2H
[5] = biological target: ben; details: MAPPIT configuration: N-N; pair source set: screen_2
[6] = biological target: hb; details: MAPPIT configuration: N-N; pair source set: screen_1
[7] = biological target: promL; details: MAPPIT configuration: N-N; pair source set: screen_2
[8] = biological target: pzg; details: MAPPIT configuration: N-N; pair source set: Curagen_high_conf
[9] = biological target: spin; details: MAPPIT configuration: N-N; pair source set: screen_1
[10] = biological target: CG1246; details: MAPPIT configuration: N-N; pair source set: DPIM
[11] = biological target: CG12576; details: MAPPIT configuration: N-C; pair source set: screen_4
[12] = biological target: CG30355; details: MAPPIT configuration: N-C; pair source set: screen_4
[13] = biological target: Vha16-2; details: MAPPIT configuration: N-C; pair source set: screen_3
[14] = biological target: CG12607; details: MAPPIT configuration: N-N; pair source set: Curagen_high_conf
[15] = biological target: CG17612; details: MAPPIT configuration: N-C; pair source set: screen_4
[16] = biological target: CG30195; details: MAPPIT configuration: N-N; pair source set: DPIM
[17] = biological target: Cp190; details: MAPPIT configuration: N-C; pair source set: Lit-BM-16
[18] = biological target: Cpr72Ea; details: MAPPIT configuration: N-N; pair source set: Lit-BS-16
[19] = biological target: Trl; details: MAPPIT configuration: N-N; pair source set: Finley_Y2H
[20] = biological target: Ubc6
[21] = biological target: Zasp52; details: MAPPIT configuration: N-N
[22] = biological target: fl(2)d; details: MAPPIT configuration: N-N; pair source set: screen_2
[23] = biological target: su(Hw); details: pair source set: Lit-BM-16

Measured: MAPPIT interaction score
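Also: HEK293T cells with Epo stimulation, STAT-responsive firefly luciferase reporter, fold induction versus unstimulated cells divided by the larger fold induction of two negative controls lacking either bait or prey.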

B1: sinah (protein)
chain: MSVRNSRPQLSWPERVSPQRTIDTPTASGEMLTRRQSAPALVVPPEETTHVVVVKRQSPDAAAAGELVPSRRKDSVAVQSGIVATGPLDTTRSGARDDFLMALLECPVCFGYIMPPIMQCPRGHLICSTCRSKLTICPVCRVFMTNIRSLAMEKVASKLIFPCKHSHFGCRARLSYAEKTKHEEDCECRPYFCPYPDDKCSWQGPLRDVYQHLMSSHENVITMEGNDIIFLATNVNLEGALDWTMVQSCHGRHFLLSLEKINLGEDCQQYFTACRMIGSMKDAAEFVYNISLEAYNRTLRWQSKPRSIRENFSSFTNADFLVLNKHTVELFSEDGNLALNVVIRKVEERTN
inactive: [2] -0.0985 | [3] 0.15 | [4] 1.41 | [5] 1.2 | [6] -0.281 | [7] 0.506 | [8] -1 | [9] 0.564
active: [1] 2.95

B2: Vha68-2 (protein)
chain: MSNLKRFDDEERESKYGRVFAVSGPVVTAEAMSGSAMYELVRVGYYELVGEIIRLEGDMATIQVYEETSGVTVGDPVLRTGKPLSVELGPGIMGSIFDGIQRPLKDINELTESIYIPKGVNVPSLSRVASWEFNPLNVKVGSHITGGDLYGLVHENTLVKHKMIVNPRAKGTVRYIAPSGNYKVDDVVLETEFDGEITKHTMLQVWPVRQPRPVTEKLPANHPLLTGQRVLDSLFPCVQGGTTAIPGAFGCGKTVISQALSKYSNSDVIIYVGCGERGNEMSEVLRDFPELSVEIDGVTESIMKRTALVANTSNMPVAAREASIYTGITLSEYFRDMGYNVSMMADSTSRWAEALREISGRLAEMPADSGYPAYLGARLASFYERAGRVKCLGNPEREGSVSIVGAVSPPGGDFSDPVTSATLGIVQVFWGLDKKLAQRKHFPSINWLISYSKYMRALDDFYDKNFPEFVPLRTKVKEILQEEEDLSEIVQLVGKASLAETDKITLEVAKLLKDDFLQQNSYSSYDRFCPFYKTVGMLRNIIDFYDMARHSVESTAQSENKITWNVIREAMGNIMYQLSSMKFKDPVKDGEAKIKADFEQLHEDLQQAFRNLED
inactive: [10] -0.102

B3: Cys (protein)
chain: MNVVKSLCILGLVLVSLIATQAADEQVVGGVSQLEGNSRKEALELLDATLAQLATGDGPSYKAINVTSVTGQVVAGSLNTYEVELDNGSDKKQCTVKIWTQPWLKENGTNIKIKCSGDDGELDRTW
inactive: [11] -0.0839 | [12] 2.13 | [13] 0.0929

B4: mod(mdg4) (protein)
chain: MADDEQFSLCWNNFNTNLSAGFHESLCRGDLVDVSLAAEGQIVKAHRLVLSVCSPFFRKMFTQMPSNTHAIVFLNNVSHSALKDLIQFMYCGEVNVKQDALPAFISTAESLQIKGLTDNDPAPQPPQESSPPPAAPHVQQQQIPAQRVQRQQPRASARYKIETVDDGLGDEKQSTTQIVIQTTAAPQATIVQQQQPQQAAQQIQSQQLQTGTTTTATLVSTNKRSAQRSSLTPASSSAGVKRSKTSTSANVMDPLDSTTETGATTTAQLVPQQITVQTSVVSAAEAKLHQQSPQQVRQEEAEYIDLPMELPTKSEPDYSEDHGDAAGDAEGTYVEDDTYGDMRYDDSYFTENEDAGNQTAANTSGGGVTATTSKAVVKQQSQNYSESSFVDTSGDQGNTEAQAATSASATKIPPRKRGRPKTKVEDQTPKPKLLEKLQAATLNEEASEPAVYASTTKGGVKLIFNGHLFKFSFRKADYSVFQCCYREHGEECKVRVVCDQKRVFPYEGEHVHFMQASDKSCLPSQFMPGESGVISSLSPSKELLMKNTTKLEEADDKEDEDFEEFEIQEIDEIELDEPEKTPAKEEEVDPNDFREKIKRRLQKALQNKKK
inactive: [14] 0.232 | [17] 1.09 | [18] -2.84 | [19] -0.456 | [21]; pair source set: Curagen_low_conf 0.192 | [21]; pair source set: Lit-BS-16 -0.533 | [22] -0.311 | [23]; MAPPIT configuration: N-C 0.885 | [23]; MAPPIT configuration: N-N 0.105
active: [15] 4.86 | [16] 2.59 | [20]; MAPPIT configuration: N-C, pair source set: screen_3 3.96 | [20]; MAPPIT configuration: N-N, pair source set: screen_2 5.53

Source: the supplement of paper PMC10105736
